HCT116 bCat-KO = primary screen for growth suppressors in beta-catenin knockout HCT116 cells (colon tumor, human); HCT116 beta-catenin knockout viability, CellTiter-Glo, 60 h; active compounds read low; AID 818, 2007; viability, % at 10 µM; 1.5% of 140,000 active;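 active = viability at or under a set limit, the compound median less 4 SD, cut at about 6% in these data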;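 note: 0% = Hyamine 1622 control at 20 µM and 100% = untreated cell control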
HCT116 PTEN-null = growth suppression of PTEN-null HCT116, primary screen, cell-based, CellTiter-Glo | AID 827, 2007 | HCT116 PTEN-null viability, 60 h; active compounds read low | viability, % at 10 µM | 1.2% of 140,000 active;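 active = viability at or below a set limit, 4 SD under the median of all tested compounds, cut at about 3.7% in these data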;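 note: PTEN knockout HCT116 line with beta catenin targeted HCT116 as companion control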
Insulin prom inh = inhibitors of insulin promoter-driven GFP, primary screen, imaging, TRM-6 cells (human fetal islet line), eGFP reporter, cell count; inhibition, % at 2 µM; reporter expression induced with tamoxifen; 0.9% of 130,000 active;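 active = inhibition above the mean plus 3 SD, with well images judged a real hit on visual review, cut at about 60% in these data, passing the limit was not always enough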
p97 inhibitor = inhibitors of human p97 ATPase, primary screen, biochemical; 0.42% of 220,000 active; inhibition, % at 8 µM; recombinant p97 ATPase, Kinase-Glo ATP luminescence, 3 h; Transitional endoplasmic reticulum ATPase (Homo sapiens), P55072; in the data active = inhibition above about 15%;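 note: 0% = DMSO vehicle and 100% = wells lacking enzyme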
ROMK mod = ROMK potassium channel modulators, primary screen, cell-based, thallium flux, MLSMR library | ATP-sensitive inward rectifier potassium channel 1 (Homo sapiens), P48048 | Tet-inducible ROMK, thallium flux fluorescence; actives lie on both sides | B-score at 10 µM | 2% of 130,000 active | AID 1918, 2009;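 active = signal ratio slope over the read window, or its plate-corrected B-score, at least 3 SD from the plate mean, either direction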;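 note: B-score of the F/F0 ratio slope over 7 to 12 s after thallium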
Target sequence (P48048 whole entry, looked up): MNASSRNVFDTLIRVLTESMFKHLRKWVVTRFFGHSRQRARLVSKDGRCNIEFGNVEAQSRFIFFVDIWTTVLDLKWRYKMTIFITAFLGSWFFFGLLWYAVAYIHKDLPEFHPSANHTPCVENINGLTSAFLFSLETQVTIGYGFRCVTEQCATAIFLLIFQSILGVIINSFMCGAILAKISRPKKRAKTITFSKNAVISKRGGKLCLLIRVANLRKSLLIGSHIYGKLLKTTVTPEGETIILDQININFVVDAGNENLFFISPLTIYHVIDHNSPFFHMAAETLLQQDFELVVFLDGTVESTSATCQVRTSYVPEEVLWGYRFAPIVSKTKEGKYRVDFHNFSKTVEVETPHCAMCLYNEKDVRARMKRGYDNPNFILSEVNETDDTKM
Lmaj promast = Leishmania major promastigote growth inhibition, primary screen. Leishmania major promastigotes, resazurin fluorescence viability. inhibition, % at 10 µM. 9% of 200,000 active; in the data active = inhibition above about 50%;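 note: promastigotes grown with compound for 44 hours at 28 °C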
* hit, by the source's call; nt = no result shown. Hits are enriched below; roughly 10% of the tested compounds scored in any of these assays.

SMILES | HCT116 bCat-KO | HCT116 PTEN-null | Insulin prom inh | p97 inhibitor | ROMK mod | Lmaj promast
COC(=O)c1ccc(C#Cc2ccccc2)o1 | nt | nt | nt | 8.6 | nt | nt
N#CC(c1ccccc1)C1CCN(Cc2ccccc2)CC1 (stereo unspecified) | 93.7 | 92.2 | 27.3 | 0.4 | -0.769 | 87.6*
CN1CCN(NC(=O)c2ccc(Br)c(S(=O)(=O)N3CCOCC3)c2)CC1 | 89.3 | 91.3 | -15.4 | 7.2 | 0.531 | -5.5
COc1ccc(CN2CCCC2C(=O)Nc2ccc(OC)c(OC)c2)cc1OC (stereo unspecified) | 93.1 | 96.1 | nt | -6.0 | 0.638 | 0.9
O=C(Nc1cccc(Cl)c1)Nc1ccc(Br)cc1F | 35.9 | 30.7 | 29.9 | 2.1 | nt | 67.6*
O=C(c1cc(-c2ccco2)nc2ccccc12)N1CCN(c2ccc(F)cc2)CC1 | 93.0 | 85.7 | 24.1 | -1.4 | 0.0248 | 66.8*
CC(CC(C)C(=O)Nc1ccccc1C(C)(C)C)C(=O)O (stereo unspecified) | 93.9 | 100.0 | 25.0 | -1.7 | -0.0452 | -5.6
O=C(NCCCN1CCOCC1)C1Cc2c(ccc3ccccc23)O1 (stereo unspecified) | nt | nt | 3.7 | 1.0 | 0.11 | 69.3*
C=CCn1c(SCC(=O)c2ccccc2)nnc1-c1ccc2c(c1)OCO2 | 93.8 | 97.4 | 21.4 | -7.5 | -0.374 | 1.0
Cc1cc(C)n(Cc2cc(C(=O)O)c3ccccc3n2)n1 | nt | nt | nt | -1.4 | nt | -6.0
COC(=O)c1ccc(Oc2c(C)oc3c(CN4CCN(C)CC4)c(O)ccc3c2=O)cc1 | 85.3 | 89.0 | 38.5 | -6.7 | 0.607 | 99.8*
CCN(CC)C(=O)CSc1nc(-c2cccs2)cc(-c2cccs2)c1C#N | 69.3 | 58.6 | -118.6 | 2.4 | -0.397 | 7.4
COc1ccccc1OCC(=O)Nc1ccc(O)cc1C(=O)O | 105.3 | 90.7 | 18.6 | 3.1 | 0.259 | -9.3
C=CCN(CC=C)CCOc1ccccc1 | 102.4 | 98.5 | 19.2 | 1.5 | -0.0235 | 54.2*
CCCn1nnc(NC(=O)c2cccc(OCc3ccccc3)c2)n1 | 102.2 | 86.1 | 42.9 | -7.8 | nt | 52.2*
COc1ccccc1NC(=O)c1cc2ccc(O)cc2o/c1=N\O | 103.7 | 94.9 | nt | 6.3 | 0.638 | 15.4
COc1cccc(CN2CCN(C3CCN(c4ccccc4C)CC3)CC2CCO)c1 (stereo unspecified) | nt | nt | nt | -1.4 | -0.393 | 92.4*
Cc1ccc(NNC(=O)C(=O)N2CCCCC2)cc1 | 88.6 | 84.5 | nt | -2.1 | nt | 65.7*
Cc1ccc(C2C3=C(CC(C)(C)CC3=O)NC3=C2C(=O)c2ccccc23)cc1 (stereo unspecified) | 81.1 | 73.0 | -316.7 | 2.3 | 0.201 | 35.8
CCCC(=O)Nc1nc(C)c(-c2csc(Nc3ccccc3OC)n2)s1 | 84.4 | 84.6 | 4.4 | 9.0 | nt | 59.3*
CCNc1nc(NCC)nc(SCCOC(=O)c2ccccc2)n1 | 91.6 | 93.1 | 72.1 | -1.3 | -0.814 | 54.7*
CC(Cc1cccs1)NC(=O)Nc1ccc(Cl)cc1 (stereo unspecified) | 75.0 | 77.6 | 35.1 | 6.1 | -1.19 | 32.8
C=CCOc1nc(N(C)C)nc(N(C)C)n1 | 99.1 | 99.0 | 46.1 | -5.8 | nt | -2.6
COc1ccc(N2CCN(C(CNC(=O)C(=O)NCc3ccncc3)c3ccco3)CC2)cc1 (stereo unspecified) | nt | nt | nt | 5.7 | 0.401 | 4.4
COc1ccc(OC)c(NS(=O)(=O)Cc2ccccc2)c1 | 104.8 | 103.8 | nt | 4.0 | nt | 1.7
SMILES | HCT116 bCat-KO | HCT116 PTEN-null | Insulin prom inh | p97 inhibitor | ROMK mod | Lmaj promast
CCCCCCCn1c2c(c(=N)c3ccccc31)CCC2 | nt | nt | nt | -1.4 | -2.55 | 100.4*
N#CC1=C(N)N(c2ccccc2)C2=C(C(=O)CCC2)C1c1ccsc1 (stereo unspecified) | 88.7 | 86.2 | -27.3 | 6.9 | 0.747 | 55.4*
CC(=O)n1cc([C@H]2C=C(C(=O)Nc3ccccc3)O[C@@H](OCCCCO)C2)c2ccccc21 | nt | nt | nt | 5.1 | nt | 53.7*
O=C(C1=C(O)/C(=C/c2ccc(O)cc2)CCC1)C(F)(F)F | 65.5 | 71.8 | -160.5 | 3.2 | 0.596 | 56.0*
Cc1ccccc1Cn1cnc2c(cnn2C(C)(C)C)c1=O | 75.2 | 74.4 | -33.3 | 3.6 | 0.34 | 59.0*
C[C@@H](C[C@@H](O)[C@H](O)C(C)(C)O)[C@@H]1CC[C@]2(C)C3=CC[C@H]4C(C)(C)C(=O)CC[C@]4(C)[C@H]3CC[C@@]12C | 11.1 | 25.5 | 5.0 | -4.0 | 0.489 | 92.4*
N#Cc1cc(Br)ccc1N=C1CCCN1c1ccccc1 | 80.4 | 89.1 | -22.2 | 2.1 | -1.26 | 3.2

Assay outcomes (PubChem)
